FLuc counter: counter-screen for miR-21 project: firefly luciferase inhibitors or activators; P08659; purified FLuc, Km substrates, luminescence inhibition; Potency, µM (series often up to 57.5 µM), inactives show at the top dose activity change, negative = inhibition, most hits filed as inhibitors; 360,000 tested, 6.9% active;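 further: plate controls were vehicle for no effect and reference inhibitor for full effect; nearly all actives have a fitted effect of over 55% in size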
Target sequence (P08659 whole entry, looked up): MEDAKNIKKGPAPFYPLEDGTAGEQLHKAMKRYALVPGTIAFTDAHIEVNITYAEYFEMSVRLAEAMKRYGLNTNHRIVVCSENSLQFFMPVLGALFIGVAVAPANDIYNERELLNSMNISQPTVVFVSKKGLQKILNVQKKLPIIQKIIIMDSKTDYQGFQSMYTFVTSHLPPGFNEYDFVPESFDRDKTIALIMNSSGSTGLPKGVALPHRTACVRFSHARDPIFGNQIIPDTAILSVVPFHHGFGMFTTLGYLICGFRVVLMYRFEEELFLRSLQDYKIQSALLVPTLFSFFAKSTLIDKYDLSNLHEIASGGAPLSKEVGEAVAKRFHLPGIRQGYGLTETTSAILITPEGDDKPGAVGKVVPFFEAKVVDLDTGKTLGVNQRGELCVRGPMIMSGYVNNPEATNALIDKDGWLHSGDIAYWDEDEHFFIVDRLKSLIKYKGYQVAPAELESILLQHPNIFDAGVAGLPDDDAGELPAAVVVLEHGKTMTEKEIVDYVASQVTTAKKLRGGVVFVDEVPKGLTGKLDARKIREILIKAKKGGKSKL
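Biochemical qHTS of compounds, final roughly 60 µM downward over six points, against 10 nM purified firefly luciferase using Km concentrations of substrates (10 uM D-luciferin, 10 uM ATP) in Tris acetate pH 7.5 buffer; luminescence output.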
Rab9 promoter act: Rab9 promoter activation; Huh7 Rab9 promoter-luciferase reporter, luminescence, 24 h; Potency, µM (top dose mostly 9.22 µM), inactives show at the highest dose activation, negative = inhibition, hits mostly activators; 320,000 tested, 2.8% active; further: % of control where 0% means no effect; nearly all actives have a fitted effect of over 60% in size
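Luminescence from Amplite-detected luciferase (10 minutes, ambient) reports Rab9 promoter activation. Before that, stable Rab9-luciferase Huh7 cells (1500/well, reduced-serum OP-MEM I plus 10% FBS) were exposed to compound for 24 hours at 37C.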
ELG1 genotox: inducers of genotoxicity in HEK293T ELG1-luciferase cells | Potency, µM (top dose mostly 46 µM), without a hit: at the top dose activity change, positive = activation, actives largely listed as activators | HEK293T ELG1-luciferase reporter, luminescence, 16 h | AID 504466 | 330,000 tested, 1.3% active; further: % of control where 0% means no effect; nearly all actives have a fitted effect of over 60% in size
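After overnight (16 hr) compound treatment at 37 °C, ELG1-luciferase HEK293T cells were lysed with ONE-Glo; luminescence quantified 30 min later at room temperature.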
p53 reactivator: mutant p53 re-activation in reporter cells; H1299 p53-A138V BP100-luciferase reporter, luminescence, 24 h; Potency, µM (top dose mostly 92.2 µM), inactives show at the highest dose activity change, positive = activation, most hits filed as activators; 320,000 tested, 0.063% active; further: % of control where 0% means no effect; nearly all actives have a fitted effect of over 45% in size
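p53-null H1299 cells stably carrying temperature-sensitive p53-A138V and a BP100-luciferase reporter were pinned with compounds (4-point, 1:5 series) and held 24 hrs at 37 deg C. Luminescence was read 10 min after detection reagent.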
SMN2 splice enh: SMN2 splice variant enhancement. 210,000 tested, 2.8% active. HEK293 SMN2-luciferase splicing reporter, luminescence, 30-36 h. Potency, µM (titrated, usually from 46.1 µM), for inactives: at the top dose activity change, positive = activation, hits mostly activators; further: % of control where 0% means no effect; nearly all actives have a fitted effect of over 55% in size
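qHTS luciferase splicing reporter: luminescence rises when SMN2 exon 7 is included in transfected HEK293 cells. Compound exposure lasted 30-36 h at 37C, with 4.5 mM final sodium butyrate as control, followed by a ONE-Glo read.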
NPC1 promoter act: activators of NPC1 promoter | Huh7 NPC1 promoter luciferase reporter, 24 h | Potency, µM (series often up to 9.22 µM), for the others: at the top dose activation, usual class: activators | 320,000 tested, 2.4% active | AID 485313; further: % of control where 0% means no effect; nearly all actives have a fitted effect of over 60% in size
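Cells: Huh7 expressing luciferase under the NPC1 promoter, 1500/well. Seeded 2 h, compound added, incubated 24 h at 37 °C. Luciferase reagent, 10 min ambient, then luminescence.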
Starred values were filed as active, the others as inactive; ? = inconclusive; . = not tested or not shown; [ ] = dose if it differs, or a comment. In the library only some 7.4% were active in any assay of this set; here they are far more common. The call rests on the fitted dose curve; in most records, active means well fitted curve in the direction sought with a large enough effect; inconclusive means small, poorly fitted or top-dose-only effect, or another doubt; inactive means no such curve, though single readings can be large; an effect the other way counts as inactive or inconclusive. Potency means the concentration at half of the fitted maximal effect.

SMILES	FLuc counter	Rab9 promoter act	ELG1 genotox	p53 reactivator	SMN2 splice enh	NPC1 promoter act
CCOC(=O)C1CCCN(S(=O)(=O)c2cc3c4c(c2)CC(=O)N4CCC3)C1 (centres undefined)	4%	.	.	.	.	.
COc1cccc(C2=NN(C(=O)c3ccco3)C(O)(C(F)(F)F)C2)c1 (centres undefined)	?	0%	0%	-3%	.	-8%
Cc1ccc(CNC(=O)Cc2ccc(Br)cc2)cc1	5%	9%	7%	.	.	-22%
FCCCOc1ccc(-c2nccc(-c3ccc(F)cc3)n2)cc1	24µM*	1%	1%	16%	5%	-1%
C/C(=N\Nc1ccccn1)c1cccs1	6.7µM*	3.2µM*	?	4%	32µM*	3.5µM*
CCCn1c(C)nc2c(NCC(C)(C)CN(C)C)nc(C)nc21	.	.	.	.	-4%	.
CC(=O)Nc1cccc(C(=O)N/N=C/c2cccc(C)n2)c1	?	0%	4%	-1%	.	0%
COc1ccccc1Nc1nc(N)nc(CSC(=S)N2CCCCC2)n1	17µM*	21%	14%	17%	.	6%
FC(F)Oc1ccccc1/C=N/n1cnc2ccccc21	24µM*	25%	11%	1%	?	1%
CN=C1S/C(=C\c2cn(CC(=O)OC)c3ccccc23)C(=O)N1C	17µM*	3%	10%	10%	16%	11%
CC(C)CC(=O)Nc1nnc(S(=O)(=O)Nc2ccccc2)s1	-1%	-2%	4%	-3%	.	-11%
CN(CC(=O)Nc1cccc(F)c1)C(=O)CNS(=O)(=O)c1ccc(N(C)C)c([N+](=O)[O-])c1	-1%	2%	3%	3%	.	-1%
CCc1ccc2ncc3c(-c4ccccc4)nn(-c4ccccc4)c3c2c1	-7%	.	.	.	-5%	.
c1ccc(CCNc2ncnc3ccccc23)cc1	12µM*	-23%	2%	0%	.	-19%
O=C(NC1CCCC1)c1ccc2nc(-c3ccco3)c(-c3ccco3)nc2c1	13µM*	7%	-4%	21%	.	0%
O=C(Oc1ccc(-c2cnc3ccccc3n2)cc1)c1ccc(Br)o1	?	27%	9.2µM*	?	?	?
CC(/C=C1\SC(=S)N(CCC(=O)Nc2ccccc2O)C1=O)=C\c1ccccc1	2%	7%	-2%	-4%	.	6%
Cc1cn2c(=O)cc(COc3cccc(NC(=O)c4ccc(C(C)(C)C)cc4)c3)nc2s1	1.2µM*	.	.	.	9%	.
Nc1ccc(OCc2ccccc2)cc1	?	?	19%	17%	13µM*	28%
O=Cc1cc(N=Nc2ccccc2Cl)ccc1O	19µM*	2.2µM*	11%	?	.	2.5µM*
CC(C(=O)NCc1ccccc1)n1ccc2cc(S(=O)(=O)N3CCCC3)ccc21 (centres undefined)	-9%	.	.	.	.	.
COC(=O)[C@@]1(Cc2ccc(F)cc2)[C@H]2c3cc(C(=O)N4CCCC4)n(Cc4cccc5ccccc45)c3C[C@H]2CN1C(=O)c1ccccc1	.	.	.	.	-54%	.
Cc1[nH]c2ccccc2c1/C=C/c1nc2ccccc2c(=O)[nH]1	2.4µM*	1.4µM*	7.3µM*	-5%	.	3.2µM*
Cc1cccc(C2c3[nH]c4ccccc4c3CCN2Cc2cccn2-c2ncccn2)c1 (centres undefined)	-19%	?	-6%	5%	20µM*	1%
Cc1cccc(C(=O)NCC(=O)N2CCN(S(=O)(=O)c3ccc4c(c3)OCCO4)CC2)c1	3%	-2%	-2%	0%	.	1%
SMILES	FLuc counter	Rab9 promoter act	ELG1 genotox	p53 reactivator	SMN2 splice enh	NPC1 promoter act
CC(=O)OC1CC[C@@]2(C)C3=CC(=O)[C@]4(C)C(CC5OC6(OCC(C)CC6Br)C(C)C54)C3CC[C@H]2C1 (some centres undefined)	.	.	.	.	5%	.
NC(=O)c1ccc(N=Nc2c(O)c3ccccc3[nH]c2=O)cc1	?	8%	1%	2%	.	8%
Nc1nc2c(C(=O)NCc3cccs3)nnn2c2cccc(Cl)c12	.	.	.	.	-1%[9.22 µM]	.
CN1C/C(=C/c2ccncc2)C(=O)/C(=C/c2ccncc2)C1	-2%	-1%	-11%	-18%	.	-13%
COc1ccc(N2CCN(CCCNC(=O)c3ccc4nc(N5CCCCC5)sc4c3)CC2)cc1	?	.	.	.	0.79µM*	.
Nc1nc2ccc([N+](=O)[O-])cc2s1	.	.	.	.	-5%	.
COc1ccc(NC(=O)c2oc3ccccc3c2NC(=O)C2CC2)cc1OC	17µM*	6%	-7%	-9%	.	-1%
Nc1nc(Nc2ccccc2F)sc1C(=O)c1ccc(Cl)cc1	15µM*	.	.	.	14µM*	.
N=C(N)SCCc1ccccn1	.	.	.	.	2%[9.22 µM]	.
COc1ccc(NC(=O)C2=C(C)C(=O)OC23CCN(C(C)C)CC3)cc1Cl	-4%	.	.	.	.	.
Cc1ccc(C)c(Cn2c3ccccc3c3cnn(CC(=O)NCCC4=CCCCC4)c(=O)c32)c1	0%	.	.	.	5%	.
Cc1nnc(Sc2nc3ccccc3o2)c2ccccc12	19µM*	0%	15%	-20%	.	-5%
COc1ccc(NC(=O)c2coc(C)c2)cc1	24µM*	?	?	?	.	?
CC(C)(C)c1ccc(/C=C/C(=O)N2CCOCC2)cc1	11µM*	?	?	27%	3.2µM*	?
CCOc1cccc2cc(C(=O)NCc3ccccc3)c(=N)oc12	17µM*	1%	16%	12%	.	-1%
Cc1ccc(-n2ncc3c(NCCCn4ccnc4)ncnc32)cc1	12µM*	.	.	.	.	.
Cc1nnc(CN(C)C(=O)c2cc(COc3ccc(F)cc3Cl)on2)o1	12µM*	2.8µM*	?	?	.	2.5µM*
CCc1nn(CC(=O)Nc2ccc(C)cc2C)c(=O)c2cc3sccc3n12	6%	.	.	.	10%	.
Cc1cs/c(=N\N=C\c2ccccc2)n1Cc1ccco1	21µM*	8%	3%	?	-17%	10%
CN(C)c1ccc(NC(=O)c2ccc3nc[nH]c3c2)cc1	13µM*	?	?	?	.	?
O=C(Nc1ccc(O)cc1)c1c(O)c2c([nH]c1=O)CCCC2	6µM*	0.56µM*	?	7%	11µM*	1.3µM*
O=C(Nc1ccccc1Cl)c1cc2ccccc2o/c1=N\O	2.1µM*	2.5µM*	16µM*	?	.	3.2µM*
COc1ccc(CNC(=O)C2=CC(c3ccc(C)cc3)=NS(=O)(=O)N2C)cc1	?	11%	2%	.	.	1%
O=C1NC(c2ccccc2)=N/C1=C/c1ccco1	2.1µM*	3.2µM*	?	?	13µM*	3.5µM*
CC(=O)Oc1cccc(C(=O)Nc2ccccc2C(=O)N2CCCC2)c1	6%	5%	4%	-1%	.	-1%
Cn1cccc1C(=O)N1CCC2(CCN(Cc3ccc(C#N)cc3)CC2)CC1	.	.	.	.	-41%	.
O=C(Nc1cccc(-c2ccc(N3CCOCC3)nn2)c1)c1ccccc1Cl	1.7µM*	3.5µM*	11%	10%	.	?
CCOC(=O)c1sc(-c2ccc(F)cc2)cc1N	9.5µM*	2.5µM*	14µM*	14%	?	?
